From PMC7862700, “An all-to-all approach to the identification of sequence-specific readers for epigenetic DNA modifications on cytosine”

Experiments:
Assay in all cases: DAPPL (digital affinity profiling via proximity ligation, sequencing); 10 mM Tris-HCl pH 7.5, 50 mM NaCl, 1 mM DTT, 4% glycerol, room temperature, 30 min; GST-TFs on glutathione beads, 16-mer random dsDNA library, 0.1% formaldehyde crosslink after washing; high values mean tight binding
[1] = biological target: T1, FLI1 (Homo sapiens, UniProt Q01543 1-452); conditions: protein: recombinant; tags: N-terminal GST; dsDNA, one strand shown
T1 sequence: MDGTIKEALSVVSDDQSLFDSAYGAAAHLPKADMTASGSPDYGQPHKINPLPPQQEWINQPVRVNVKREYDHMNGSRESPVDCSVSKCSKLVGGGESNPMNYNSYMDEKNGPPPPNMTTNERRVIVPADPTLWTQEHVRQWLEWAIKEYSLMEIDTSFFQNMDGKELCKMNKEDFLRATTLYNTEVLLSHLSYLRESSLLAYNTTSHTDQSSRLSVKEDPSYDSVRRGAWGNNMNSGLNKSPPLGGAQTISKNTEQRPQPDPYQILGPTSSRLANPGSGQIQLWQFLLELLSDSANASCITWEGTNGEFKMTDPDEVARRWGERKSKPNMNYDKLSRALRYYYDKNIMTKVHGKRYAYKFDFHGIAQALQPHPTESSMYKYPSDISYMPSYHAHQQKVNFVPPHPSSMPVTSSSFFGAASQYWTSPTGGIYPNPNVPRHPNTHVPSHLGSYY
Procedure, shortened: (§1)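 Beads coated with glutathione captured GST-fused human transcription factors that had been expressed in yeast, and the factors were then given DNA barcodes and pooled with a tag-only sample. The pools were incubated with 200 nmole of a random double-stranded 16-mer DNA library in Tris/NaCl/DTT/glycerol buffer for 30 min at room temperature, washed, crosslinked with 0.1% formaldehyde and proximity-ligated with BsaI/T4 ligase at 37 °C for 1 h. PCR amplification and Illumina NextSeq500 sequencing came last. Binding signal is each hexamer's read frequency for a factor divided by its frequency for the tag-only sample.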

[2] = biological target: T2, ELK1 (Homo sapiens, UniProt P19419 1-428); conditions: protein: recombinant; tags: N-terminal GST; dsDNA, one strand shown
T2 sequence: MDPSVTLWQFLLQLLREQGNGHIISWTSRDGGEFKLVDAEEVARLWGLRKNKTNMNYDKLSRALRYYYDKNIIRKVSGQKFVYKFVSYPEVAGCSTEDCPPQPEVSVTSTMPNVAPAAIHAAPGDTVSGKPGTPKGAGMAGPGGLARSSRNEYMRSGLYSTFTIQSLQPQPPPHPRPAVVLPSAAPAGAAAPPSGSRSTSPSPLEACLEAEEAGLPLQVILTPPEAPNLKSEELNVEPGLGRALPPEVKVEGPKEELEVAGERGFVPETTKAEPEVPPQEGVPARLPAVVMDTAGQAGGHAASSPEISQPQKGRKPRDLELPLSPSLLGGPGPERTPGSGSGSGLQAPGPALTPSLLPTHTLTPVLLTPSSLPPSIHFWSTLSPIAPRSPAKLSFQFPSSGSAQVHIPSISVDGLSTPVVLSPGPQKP
Procedure, shortened: as §1

[3] = biological target: T3, GABPA (Homo sapiens, UniProt Q06546 1-454); conditions: protein: recombinant; tags: N-terminal GST; dsDNA, one strand shown
T3 sequence: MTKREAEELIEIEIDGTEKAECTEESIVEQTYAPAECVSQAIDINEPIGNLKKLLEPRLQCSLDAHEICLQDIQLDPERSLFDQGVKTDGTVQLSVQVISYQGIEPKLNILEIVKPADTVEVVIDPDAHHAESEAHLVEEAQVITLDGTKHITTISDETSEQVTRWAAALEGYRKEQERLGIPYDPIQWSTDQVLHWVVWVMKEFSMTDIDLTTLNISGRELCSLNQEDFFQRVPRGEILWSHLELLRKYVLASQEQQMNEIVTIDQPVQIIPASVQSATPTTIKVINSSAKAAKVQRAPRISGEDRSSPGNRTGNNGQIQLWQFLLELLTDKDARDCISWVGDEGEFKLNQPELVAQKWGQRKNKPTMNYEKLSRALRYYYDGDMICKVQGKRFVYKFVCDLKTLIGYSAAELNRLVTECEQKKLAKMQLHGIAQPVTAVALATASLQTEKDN
Procedure, shortened: as §1

[4] = biological target: T4, ERG (Homo sapiens, UniProt P11308 1-479); conditions: protein: recombinant; tags: N-terminal GST; dsDNA, one strand shown
T4 sequence: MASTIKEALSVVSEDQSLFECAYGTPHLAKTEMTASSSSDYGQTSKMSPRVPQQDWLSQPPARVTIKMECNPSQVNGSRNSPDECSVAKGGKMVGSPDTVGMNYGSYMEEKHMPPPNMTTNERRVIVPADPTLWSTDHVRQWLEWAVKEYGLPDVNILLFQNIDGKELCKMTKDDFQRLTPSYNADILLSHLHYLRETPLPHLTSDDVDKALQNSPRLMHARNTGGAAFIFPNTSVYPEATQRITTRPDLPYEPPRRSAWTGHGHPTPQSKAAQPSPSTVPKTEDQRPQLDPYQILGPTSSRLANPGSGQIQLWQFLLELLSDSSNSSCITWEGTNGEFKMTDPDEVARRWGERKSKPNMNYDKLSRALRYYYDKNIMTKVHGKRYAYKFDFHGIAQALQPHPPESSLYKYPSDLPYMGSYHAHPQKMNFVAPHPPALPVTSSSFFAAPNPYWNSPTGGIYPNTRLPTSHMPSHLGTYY
Procedure, shortened: as §1

[5] = biological target: ELF1 (Homo sapiens, UniProt P32519 1-619); conditions: protein: recombinant; tags: N-terminal GST; dsDNA, one strand shown
Procedure, shortened: as §1

[6] = biological target: T5, EHF (Homo sapiens, UniProt Q9NZC4 1-300); conditions: protein: recombinant; tags: N-terminal GST; dsDNA, one strand shown
T5 sequence: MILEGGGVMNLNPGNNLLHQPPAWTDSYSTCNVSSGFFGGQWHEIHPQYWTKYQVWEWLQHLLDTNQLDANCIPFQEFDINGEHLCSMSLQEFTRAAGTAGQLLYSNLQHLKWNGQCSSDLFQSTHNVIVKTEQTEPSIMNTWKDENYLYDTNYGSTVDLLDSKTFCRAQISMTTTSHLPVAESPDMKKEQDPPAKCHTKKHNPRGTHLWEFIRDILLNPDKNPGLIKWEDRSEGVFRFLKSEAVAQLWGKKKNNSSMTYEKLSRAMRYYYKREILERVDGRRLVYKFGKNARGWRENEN
Procedure, shortened: as §1

[7] = biological target: SPI1 (Homo sapiens, UniProt P17947 1-270); conditions: protein: recombinant; tags: N-terminal GST; dsDNA, one strand shown
Procedure, shortened: as §1

[8] = biological target: SPIB (Homo sapiens, UniProt Q01892 1-262); conditions: protein: recombinant; tags: N-terminal GST; dsDNA, one strand shown
Procedure, shortened: as §1

[9] = biological target: T6, ELK3 (Homo sapiens, UniProt P41970 1-407); conditions: protein: recombinant; tags: N-terminal GST; dsDNA, one strand shown
T6 sequence: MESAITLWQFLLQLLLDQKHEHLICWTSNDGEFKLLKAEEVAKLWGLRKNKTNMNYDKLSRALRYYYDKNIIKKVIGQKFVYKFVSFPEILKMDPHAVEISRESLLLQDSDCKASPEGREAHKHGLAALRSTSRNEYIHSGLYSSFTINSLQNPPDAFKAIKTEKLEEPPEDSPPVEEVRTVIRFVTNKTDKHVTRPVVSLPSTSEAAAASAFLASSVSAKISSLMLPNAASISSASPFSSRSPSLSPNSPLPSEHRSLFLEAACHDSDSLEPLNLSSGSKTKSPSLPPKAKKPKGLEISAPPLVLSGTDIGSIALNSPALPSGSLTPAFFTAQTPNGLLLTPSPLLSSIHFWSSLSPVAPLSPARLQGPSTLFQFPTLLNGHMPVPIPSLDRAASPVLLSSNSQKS
Procedure, shortened: as §1

[10] = biological target: T7, FEV (Homo sapiens, UniProt Q99581 1-238); conditions: protein: recombinant; tags: N-terminal GST; dsDNA, one strand shown
T7 sequence: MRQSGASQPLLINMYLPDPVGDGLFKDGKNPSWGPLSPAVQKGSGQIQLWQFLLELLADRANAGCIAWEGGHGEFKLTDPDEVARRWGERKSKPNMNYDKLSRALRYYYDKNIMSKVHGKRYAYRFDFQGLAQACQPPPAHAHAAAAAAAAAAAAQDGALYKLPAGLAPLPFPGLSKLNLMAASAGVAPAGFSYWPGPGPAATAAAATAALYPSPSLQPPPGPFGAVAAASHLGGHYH
Procedure, shortened: as §1

[11] = biological target: ETV5 (Homo sapiens, UniProt P41161 1-510); conditions: protein: recombinant; tags: N-terminal GST; dsDNA, one strand shown
Procedure, shortened: as §1

[12] = biological target: HSF1 (Homo sapiens, UniProt Q00613 1-529); conditions: protein: recombinant; tags: N-terminal GST; chain copies: 3; dsDNA, one strand shown
Procedure, shortened: as §1

[13] = biological target: T8, SPIC (Homo sapiens, UniProt Q8N5J4 1-248); conditions: protein: recombinant; tags: N-terminal GST; dsDNA, one strand shown
T8 sequence: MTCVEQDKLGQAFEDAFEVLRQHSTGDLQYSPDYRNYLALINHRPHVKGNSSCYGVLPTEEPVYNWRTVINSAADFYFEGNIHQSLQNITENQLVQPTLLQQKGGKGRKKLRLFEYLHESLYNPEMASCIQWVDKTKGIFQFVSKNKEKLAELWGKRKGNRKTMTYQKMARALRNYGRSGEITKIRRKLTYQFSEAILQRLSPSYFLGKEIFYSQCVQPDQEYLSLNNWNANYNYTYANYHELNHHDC
Procedure, shortened: as §1

[14] = biological target: ELF4 (Homo sapiens, UniProt Q99607 1-663); conditions: protein: recombinant; tags: N-terminal GST; dsDNA, one strand shown
Procedure, shortened: as §1

[15] = biological target: T9, ELK4 (Homo sapiens, UniProt P28324-2 1-405); conditions: protein: recombinant; tags: N-terminal GST; dsDNA, one strand shown
T9 sequence: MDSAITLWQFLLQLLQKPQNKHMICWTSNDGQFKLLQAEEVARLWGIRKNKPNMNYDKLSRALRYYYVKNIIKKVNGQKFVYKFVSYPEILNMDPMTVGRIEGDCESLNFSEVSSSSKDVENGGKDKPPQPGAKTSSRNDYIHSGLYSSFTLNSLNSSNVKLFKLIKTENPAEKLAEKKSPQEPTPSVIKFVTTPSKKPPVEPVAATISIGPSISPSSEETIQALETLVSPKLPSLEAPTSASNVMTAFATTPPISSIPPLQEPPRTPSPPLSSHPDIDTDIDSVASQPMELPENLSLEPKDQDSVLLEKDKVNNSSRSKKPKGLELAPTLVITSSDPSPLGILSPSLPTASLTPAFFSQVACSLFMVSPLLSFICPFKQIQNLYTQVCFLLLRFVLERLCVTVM
Procedure, shortened: as §1

[16] = biological target: T10, ETV2 (Homo sapiens, UniProt O00321 1-342); conditions: protein: recombinant; tags: N-terminal GST; dsDNA, one strand shown
T10 sequence: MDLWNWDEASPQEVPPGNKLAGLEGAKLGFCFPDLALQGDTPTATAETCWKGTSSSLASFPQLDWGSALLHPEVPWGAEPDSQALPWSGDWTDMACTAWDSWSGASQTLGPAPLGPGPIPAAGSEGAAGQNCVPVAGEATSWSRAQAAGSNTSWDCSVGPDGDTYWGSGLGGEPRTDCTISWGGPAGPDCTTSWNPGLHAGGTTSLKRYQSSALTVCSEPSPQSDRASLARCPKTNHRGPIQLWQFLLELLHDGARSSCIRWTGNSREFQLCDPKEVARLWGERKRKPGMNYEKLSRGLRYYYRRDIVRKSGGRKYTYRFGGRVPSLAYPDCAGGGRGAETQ
Procedure, shortened: as §1

[17] = biological target: T11, ELF3 (Homo sapiens, UniProt P78545 1-371); conditions: protein: recombinant; tags: N-terminal GST; dsDNA, one strand shown
T11 sequence: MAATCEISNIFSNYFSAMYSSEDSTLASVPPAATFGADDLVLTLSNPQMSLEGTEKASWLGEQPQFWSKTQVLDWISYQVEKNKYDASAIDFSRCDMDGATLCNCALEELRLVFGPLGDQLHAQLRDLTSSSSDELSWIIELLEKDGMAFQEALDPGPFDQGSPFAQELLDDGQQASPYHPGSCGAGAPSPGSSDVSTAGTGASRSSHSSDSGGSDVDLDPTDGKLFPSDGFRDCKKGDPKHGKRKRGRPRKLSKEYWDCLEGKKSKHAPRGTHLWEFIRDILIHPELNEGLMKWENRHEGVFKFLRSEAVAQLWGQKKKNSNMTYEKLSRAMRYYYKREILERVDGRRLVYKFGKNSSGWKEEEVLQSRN
Procedure, shortened: as §1

[18] = biological target: CRX (Homo sapiens, UniProt O43186 1-299); conditions: protein: recombinant; tags: N-terminal GST; dsDNA, one strand shown
Procedure, shortened: as §1

[19] = biological target: ETV1 (Homo sapiens, UniProt P50549 1-477); conditions: protein: recombinant; tags: N-terminal GST; dsDNA, one strand shown
Procedure, shortened: as §1

Sequence of CRX (O43186 whole entry): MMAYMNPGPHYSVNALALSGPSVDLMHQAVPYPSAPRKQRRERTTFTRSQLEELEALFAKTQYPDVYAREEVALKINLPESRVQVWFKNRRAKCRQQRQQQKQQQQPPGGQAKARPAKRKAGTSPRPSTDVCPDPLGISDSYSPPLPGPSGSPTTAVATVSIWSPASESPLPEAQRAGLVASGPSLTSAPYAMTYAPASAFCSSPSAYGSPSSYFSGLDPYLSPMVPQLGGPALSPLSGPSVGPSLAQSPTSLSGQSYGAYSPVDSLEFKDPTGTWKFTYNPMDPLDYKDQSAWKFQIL
Sequence of SPIB (Q01892 whole entry): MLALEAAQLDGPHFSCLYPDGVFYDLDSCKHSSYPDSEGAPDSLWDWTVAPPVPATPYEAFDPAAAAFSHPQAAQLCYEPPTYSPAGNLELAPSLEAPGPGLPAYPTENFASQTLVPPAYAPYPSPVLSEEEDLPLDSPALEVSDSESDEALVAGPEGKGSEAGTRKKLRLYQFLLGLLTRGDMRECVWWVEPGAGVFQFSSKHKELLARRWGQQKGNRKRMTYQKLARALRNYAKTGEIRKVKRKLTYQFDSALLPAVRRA
Sequence of HSF1 (Q00613 whole entry): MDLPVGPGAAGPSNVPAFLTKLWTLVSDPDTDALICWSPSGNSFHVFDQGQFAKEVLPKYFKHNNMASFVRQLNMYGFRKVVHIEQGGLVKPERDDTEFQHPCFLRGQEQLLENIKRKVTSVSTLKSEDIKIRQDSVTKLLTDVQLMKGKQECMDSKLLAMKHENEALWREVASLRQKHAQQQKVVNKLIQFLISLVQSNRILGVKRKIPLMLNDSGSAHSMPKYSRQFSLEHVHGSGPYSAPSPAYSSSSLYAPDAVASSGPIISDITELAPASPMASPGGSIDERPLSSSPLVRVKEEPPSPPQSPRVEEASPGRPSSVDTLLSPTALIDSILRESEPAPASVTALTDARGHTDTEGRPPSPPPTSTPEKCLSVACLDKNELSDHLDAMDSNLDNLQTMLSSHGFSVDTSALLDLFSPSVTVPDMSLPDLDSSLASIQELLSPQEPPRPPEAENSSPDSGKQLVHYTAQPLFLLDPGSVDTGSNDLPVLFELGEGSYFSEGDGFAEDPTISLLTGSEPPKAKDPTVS
Sequence of ELF1 (P32519 whole entry): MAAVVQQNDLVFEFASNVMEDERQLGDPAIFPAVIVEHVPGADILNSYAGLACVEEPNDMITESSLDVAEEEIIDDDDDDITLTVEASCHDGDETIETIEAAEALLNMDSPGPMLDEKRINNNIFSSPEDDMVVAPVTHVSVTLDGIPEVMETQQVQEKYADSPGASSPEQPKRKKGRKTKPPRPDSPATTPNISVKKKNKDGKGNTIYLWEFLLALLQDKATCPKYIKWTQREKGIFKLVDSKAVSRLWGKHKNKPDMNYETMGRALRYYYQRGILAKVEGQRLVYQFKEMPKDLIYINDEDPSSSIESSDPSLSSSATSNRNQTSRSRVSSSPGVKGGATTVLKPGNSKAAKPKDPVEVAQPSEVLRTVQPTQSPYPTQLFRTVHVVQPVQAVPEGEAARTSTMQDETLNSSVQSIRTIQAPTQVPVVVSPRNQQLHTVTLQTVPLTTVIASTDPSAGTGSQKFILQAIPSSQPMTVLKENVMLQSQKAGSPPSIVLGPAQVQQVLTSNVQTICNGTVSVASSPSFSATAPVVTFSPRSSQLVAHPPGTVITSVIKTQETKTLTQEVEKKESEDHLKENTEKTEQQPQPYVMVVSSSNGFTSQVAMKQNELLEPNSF
Sequence of ETV1 (P50549 whole entry): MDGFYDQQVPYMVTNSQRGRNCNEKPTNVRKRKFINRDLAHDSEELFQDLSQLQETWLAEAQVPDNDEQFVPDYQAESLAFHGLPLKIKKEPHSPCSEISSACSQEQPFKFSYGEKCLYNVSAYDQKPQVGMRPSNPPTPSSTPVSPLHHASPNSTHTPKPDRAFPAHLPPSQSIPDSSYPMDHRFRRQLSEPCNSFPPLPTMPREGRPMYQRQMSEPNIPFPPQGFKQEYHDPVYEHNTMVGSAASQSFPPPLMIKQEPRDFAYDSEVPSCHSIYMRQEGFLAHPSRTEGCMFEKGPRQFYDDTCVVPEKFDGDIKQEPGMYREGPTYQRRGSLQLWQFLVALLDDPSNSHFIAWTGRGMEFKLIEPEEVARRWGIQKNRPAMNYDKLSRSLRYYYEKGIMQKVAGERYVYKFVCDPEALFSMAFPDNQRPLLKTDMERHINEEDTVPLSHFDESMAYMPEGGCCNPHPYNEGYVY
Sequence of ETV5 (P41161 whole entry): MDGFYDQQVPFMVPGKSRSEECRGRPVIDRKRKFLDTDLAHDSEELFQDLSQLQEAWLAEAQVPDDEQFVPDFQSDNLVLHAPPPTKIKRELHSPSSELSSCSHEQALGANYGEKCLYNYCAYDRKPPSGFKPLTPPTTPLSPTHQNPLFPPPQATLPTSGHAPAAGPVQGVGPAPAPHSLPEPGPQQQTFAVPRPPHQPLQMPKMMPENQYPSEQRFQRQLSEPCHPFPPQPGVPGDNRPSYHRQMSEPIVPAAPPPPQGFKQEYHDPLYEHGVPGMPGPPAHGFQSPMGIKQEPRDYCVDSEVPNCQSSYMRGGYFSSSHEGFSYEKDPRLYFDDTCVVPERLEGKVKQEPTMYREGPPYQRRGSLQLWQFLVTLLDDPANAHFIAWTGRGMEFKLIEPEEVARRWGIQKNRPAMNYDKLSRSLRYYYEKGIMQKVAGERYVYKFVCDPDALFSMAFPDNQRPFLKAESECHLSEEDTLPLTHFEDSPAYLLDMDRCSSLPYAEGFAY
Sequence of ELF4 (Q99607 whole entry): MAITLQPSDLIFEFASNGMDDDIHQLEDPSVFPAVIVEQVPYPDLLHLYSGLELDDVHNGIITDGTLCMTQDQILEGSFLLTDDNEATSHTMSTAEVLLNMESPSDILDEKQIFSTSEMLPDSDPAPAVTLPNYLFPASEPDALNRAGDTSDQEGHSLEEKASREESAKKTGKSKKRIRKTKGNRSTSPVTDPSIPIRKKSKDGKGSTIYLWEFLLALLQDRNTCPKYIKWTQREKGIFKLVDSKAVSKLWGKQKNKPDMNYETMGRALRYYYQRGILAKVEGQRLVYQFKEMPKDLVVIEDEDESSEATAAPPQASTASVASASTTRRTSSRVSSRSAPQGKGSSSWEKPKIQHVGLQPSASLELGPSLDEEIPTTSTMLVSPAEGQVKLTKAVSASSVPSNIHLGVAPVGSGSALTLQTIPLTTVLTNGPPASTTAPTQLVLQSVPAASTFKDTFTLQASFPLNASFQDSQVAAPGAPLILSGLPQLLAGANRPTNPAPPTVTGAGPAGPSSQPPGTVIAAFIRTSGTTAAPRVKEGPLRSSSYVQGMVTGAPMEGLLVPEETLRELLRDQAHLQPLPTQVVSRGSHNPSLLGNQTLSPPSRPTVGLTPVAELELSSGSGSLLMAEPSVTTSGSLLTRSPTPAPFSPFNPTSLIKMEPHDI

CTTTTC
binding signal [1]: 1.44 fold enrichment (6-mer frequency, TF over GST control) | binding signal [2]: 1.51 fold enrichment (6-mer frequency, TF over GST control) | binding signal [3]: 1.34 fold enrichment (6-mer frequency, TF over GST control) | binding signal [4]: 1.43 fold enrichment (6-mer frequency, TF over GST control) | binding signal [5]: 1.38 fold enrichment (6-mer frequency, TF over GST control) | binding signal [6]: 1.39 fold enrichment (6-mer frequency, TF over GST control) | binding signal [7]: 1.65 fold enrichment (6-mer frequency, TF over GST control) | binding signal [8]: 1.53 fold enrichment (6-mer frequency, TF over GST control) | binding signal [9]: 1.23 fold enrichment (6-mer frequency, TF over GST control) | binding signal [10]: 1.39 fold enrichment (6-mer frequency, TF over GST control) | binding signal [11]: 1.44 fold enrichment (6-mer frequency, TF over GST control) | binding signal [12]: 1.5 fold enrichment (6-mer frequency, TF over GST control) | binding signal [13]: 1.45 fold enrichment (6-mer frequency, TF over GST control) | binding signal [14]: 1.43 fold enrichment (6-mer frequency, TF over GST control) | binding signal [15]: 1.49 fold enrichment (6-mer frequency, TF over GST control) | binding signal [16]: 1.48 fold enrichment (6-mer frequency, TF over GST control) | binding signal [17]: 1.48 fold enrichment (6-mer frequency, TF over GST control) | binding signal [18]: 1.25 fold enrichment (6-mer frequency, TF over GST control) | binding signal [19]: 1.4 fold enrichment (6-mer frequency, TF over GST control)
